Common to all, as to assay: DAPPL (digital affinity profiling via proximity ligation, sequencing); 10 mM Tris-HCl pH 7.5, 50 mM NaCl, 1 mM DTT, 4% glycerol, room temperature, 30 min; GST-TFs on glutathione beads, 16-mer random dsDNA library, 0.1% formaldehyde crosslink after washing; high values mean tight binding
Holding throughout (conditions): protein: recombinant; tags: N-terminal GST; dsDNA, one strand shown

One test addresses T1, FLI1 (Homo sapiens, UniProt Q01543 1-452).
T1 sequence: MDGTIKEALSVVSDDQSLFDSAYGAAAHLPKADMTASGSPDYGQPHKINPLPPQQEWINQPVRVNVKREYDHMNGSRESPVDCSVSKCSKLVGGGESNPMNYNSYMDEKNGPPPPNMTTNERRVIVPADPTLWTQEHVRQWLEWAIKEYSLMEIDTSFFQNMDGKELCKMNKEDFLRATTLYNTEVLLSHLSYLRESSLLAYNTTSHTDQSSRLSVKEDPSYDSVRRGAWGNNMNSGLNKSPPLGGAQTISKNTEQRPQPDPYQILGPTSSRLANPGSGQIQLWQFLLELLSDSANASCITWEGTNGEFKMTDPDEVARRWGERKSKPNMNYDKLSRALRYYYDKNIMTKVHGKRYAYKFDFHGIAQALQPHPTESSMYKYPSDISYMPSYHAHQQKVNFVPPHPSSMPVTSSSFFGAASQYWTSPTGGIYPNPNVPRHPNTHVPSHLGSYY
The method, boiled down:
(§1)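 Each value of binding signal is a hexamer's read frequency for a factor divided by the same hexamer's frequency in the tag-only sample. Barcoded, bead-captured GST fusions of human transcription factors made in yeast were pooled with that sample and incubated with 200 nmole of a random double-stranded 16-mer DNA library in Tris/NaCl/DTT/glycerol buffer at room temperature for 30 min. Washing, 0.1% formaldehyde crosslinking, proximity ligation, PCR and Illumina NextSeq500 sequencing followed.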

The next test deals with T2, GABPA (Homo sapiens, UniProt Q06546 1-454).
T2 sequence: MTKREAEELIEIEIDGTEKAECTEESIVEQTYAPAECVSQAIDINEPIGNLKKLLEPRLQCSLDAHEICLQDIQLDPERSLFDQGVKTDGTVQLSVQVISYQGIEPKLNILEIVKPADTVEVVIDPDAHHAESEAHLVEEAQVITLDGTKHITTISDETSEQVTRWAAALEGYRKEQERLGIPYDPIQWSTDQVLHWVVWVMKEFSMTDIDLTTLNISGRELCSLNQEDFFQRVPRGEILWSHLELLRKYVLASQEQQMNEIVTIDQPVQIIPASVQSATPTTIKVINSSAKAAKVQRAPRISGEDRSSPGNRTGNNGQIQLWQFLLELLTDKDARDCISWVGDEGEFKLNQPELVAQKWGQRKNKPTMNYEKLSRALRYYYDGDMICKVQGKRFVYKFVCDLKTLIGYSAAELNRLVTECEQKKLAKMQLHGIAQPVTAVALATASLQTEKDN
The method, boiled down:
as §1

In the next test the target is T3, ERG (Homo sapiens, UniProt P11308 1-479).
T3 sequence: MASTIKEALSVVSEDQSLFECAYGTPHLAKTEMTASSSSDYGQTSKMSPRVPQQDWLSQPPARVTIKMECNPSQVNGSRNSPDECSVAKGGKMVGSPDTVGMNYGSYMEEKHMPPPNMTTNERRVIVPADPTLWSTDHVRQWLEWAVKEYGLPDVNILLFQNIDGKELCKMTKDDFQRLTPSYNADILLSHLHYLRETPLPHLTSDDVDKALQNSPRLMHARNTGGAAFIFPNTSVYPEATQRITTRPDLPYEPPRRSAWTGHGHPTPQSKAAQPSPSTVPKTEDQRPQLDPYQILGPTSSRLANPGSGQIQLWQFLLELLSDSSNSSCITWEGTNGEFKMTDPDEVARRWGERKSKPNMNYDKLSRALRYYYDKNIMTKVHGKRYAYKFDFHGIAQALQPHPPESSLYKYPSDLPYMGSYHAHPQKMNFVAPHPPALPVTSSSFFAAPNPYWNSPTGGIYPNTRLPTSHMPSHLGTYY
Put shortly:
as §1

Another test deals with ELF1 (Homo sapiens, UniProt P32519 1-619). Put shortly:
as §1

A further test concerns the target SPIB (Homo sapiens, UniProt Q01892 1-262). Put shortly:
as §1

A further test concerns the target T4, ELK3 (Homo sapiens, UniProt P41970 1-407).
T4 sequence: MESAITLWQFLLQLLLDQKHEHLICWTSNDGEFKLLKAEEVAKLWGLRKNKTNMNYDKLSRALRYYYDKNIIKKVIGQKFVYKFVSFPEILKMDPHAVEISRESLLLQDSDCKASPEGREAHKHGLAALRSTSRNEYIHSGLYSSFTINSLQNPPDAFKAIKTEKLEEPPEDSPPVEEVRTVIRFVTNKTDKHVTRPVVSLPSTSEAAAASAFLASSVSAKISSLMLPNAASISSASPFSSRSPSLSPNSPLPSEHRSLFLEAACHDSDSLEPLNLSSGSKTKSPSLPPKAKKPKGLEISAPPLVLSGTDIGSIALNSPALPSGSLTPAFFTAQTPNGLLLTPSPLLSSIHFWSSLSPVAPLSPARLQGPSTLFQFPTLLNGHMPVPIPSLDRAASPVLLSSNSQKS
Put shortly:
as §1

In the next test the target is T5, ELK4 (Homo sapiens, UniProt P28324-2 1-405).
T5 sequence: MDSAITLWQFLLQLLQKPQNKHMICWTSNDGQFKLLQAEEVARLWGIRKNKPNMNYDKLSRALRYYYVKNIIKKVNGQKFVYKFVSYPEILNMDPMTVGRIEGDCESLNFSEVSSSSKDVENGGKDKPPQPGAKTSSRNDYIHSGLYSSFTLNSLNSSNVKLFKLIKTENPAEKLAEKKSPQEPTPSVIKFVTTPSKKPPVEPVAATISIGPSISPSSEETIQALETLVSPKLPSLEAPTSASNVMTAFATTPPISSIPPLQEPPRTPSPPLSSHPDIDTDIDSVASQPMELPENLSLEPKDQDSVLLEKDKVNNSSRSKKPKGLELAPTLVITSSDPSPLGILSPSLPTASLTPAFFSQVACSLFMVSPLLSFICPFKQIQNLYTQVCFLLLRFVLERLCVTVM
The method, boiled down:
as §1

Another test concerns the target ETV1 (Homo sapiens, UniProt P50549 1-477). The method, boiled down: as §1
For the next test, the target named is T6, ERF (Homo sapiens, UniProt P50548 1-548).
T6 sequence: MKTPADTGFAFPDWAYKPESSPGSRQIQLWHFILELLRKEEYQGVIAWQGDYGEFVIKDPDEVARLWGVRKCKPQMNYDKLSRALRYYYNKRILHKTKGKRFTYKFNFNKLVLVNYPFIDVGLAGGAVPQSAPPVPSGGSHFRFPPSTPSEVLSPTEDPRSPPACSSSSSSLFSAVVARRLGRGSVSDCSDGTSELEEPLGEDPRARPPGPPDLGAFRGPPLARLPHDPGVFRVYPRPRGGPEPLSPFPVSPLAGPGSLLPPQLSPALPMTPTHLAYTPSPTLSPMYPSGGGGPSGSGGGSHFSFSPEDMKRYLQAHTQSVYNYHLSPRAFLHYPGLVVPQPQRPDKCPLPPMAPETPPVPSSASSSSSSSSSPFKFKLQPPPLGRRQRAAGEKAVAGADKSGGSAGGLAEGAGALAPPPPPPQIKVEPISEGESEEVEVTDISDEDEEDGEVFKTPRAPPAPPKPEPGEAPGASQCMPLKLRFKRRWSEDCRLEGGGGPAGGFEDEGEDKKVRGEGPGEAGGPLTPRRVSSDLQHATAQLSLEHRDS
Put shortly: as §1

In another test the target is T7, ETV3L (Homo sapiens, UniProt Q6ZN32 1-361).
T7 sequence: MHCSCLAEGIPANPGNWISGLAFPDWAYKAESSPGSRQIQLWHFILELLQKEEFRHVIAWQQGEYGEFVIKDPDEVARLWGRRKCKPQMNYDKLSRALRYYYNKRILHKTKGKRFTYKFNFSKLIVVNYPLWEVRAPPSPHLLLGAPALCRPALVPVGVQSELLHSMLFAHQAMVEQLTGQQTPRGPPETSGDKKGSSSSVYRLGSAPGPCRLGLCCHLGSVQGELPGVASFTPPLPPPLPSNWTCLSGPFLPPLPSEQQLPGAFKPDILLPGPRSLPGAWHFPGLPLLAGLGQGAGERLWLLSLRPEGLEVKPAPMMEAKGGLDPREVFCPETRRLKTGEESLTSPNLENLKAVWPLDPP
Put shortly: as §1

The target in a further test is T8, ETS2 (Homo sapiens, UniProt P15036 1-469).
T8 sequence: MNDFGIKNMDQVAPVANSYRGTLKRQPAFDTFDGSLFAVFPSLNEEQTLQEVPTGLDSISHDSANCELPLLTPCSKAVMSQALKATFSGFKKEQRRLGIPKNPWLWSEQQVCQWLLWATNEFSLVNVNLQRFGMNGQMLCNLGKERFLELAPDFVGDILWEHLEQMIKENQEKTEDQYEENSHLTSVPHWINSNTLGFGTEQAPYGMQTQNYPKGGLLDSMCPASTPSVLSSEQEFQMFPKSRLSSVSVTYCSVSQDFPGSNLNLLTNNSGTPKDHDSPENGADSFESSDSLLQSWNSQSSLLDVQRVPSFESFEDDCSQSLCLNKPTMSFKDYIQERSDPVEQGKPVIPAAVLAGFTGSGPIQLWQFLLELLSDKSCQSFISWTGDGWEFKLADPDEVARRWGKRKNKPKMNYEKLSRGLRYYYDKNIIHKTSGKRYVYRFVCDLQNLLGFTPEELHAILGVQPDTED
The method, boiled down: as §1

Sequence of ELF1 (P32519 whole entry): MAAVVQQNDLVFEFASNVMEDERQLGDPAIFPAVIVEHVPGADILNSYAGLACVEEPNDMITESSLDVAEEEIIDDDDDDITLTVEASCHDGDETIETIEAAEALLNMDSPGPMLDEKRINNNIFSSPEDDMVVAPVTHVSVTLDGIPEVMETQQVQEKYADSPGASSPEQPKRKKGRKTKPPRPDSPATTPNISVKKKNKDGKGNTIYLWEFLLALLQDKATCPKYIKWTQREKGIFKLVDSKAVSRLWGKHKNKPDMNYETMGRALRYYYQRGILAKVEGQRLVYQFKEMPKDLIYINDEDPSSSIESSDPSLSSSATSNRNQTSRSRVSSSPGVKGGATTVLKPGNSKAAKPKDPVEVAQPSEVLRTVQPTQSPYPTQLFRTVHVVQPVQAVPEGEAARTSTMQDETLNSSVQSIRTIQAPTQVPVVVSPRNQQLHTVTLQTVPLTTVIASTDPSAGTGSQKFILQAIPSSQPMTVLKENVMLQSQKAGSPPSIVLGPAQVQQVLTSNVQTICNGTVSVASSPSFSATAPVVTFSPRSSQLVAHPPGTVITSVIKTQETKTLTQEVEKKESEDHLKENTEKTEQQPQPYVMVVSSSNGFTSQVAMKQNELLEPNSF
Sequence of SPIB (Q01892 whole entry): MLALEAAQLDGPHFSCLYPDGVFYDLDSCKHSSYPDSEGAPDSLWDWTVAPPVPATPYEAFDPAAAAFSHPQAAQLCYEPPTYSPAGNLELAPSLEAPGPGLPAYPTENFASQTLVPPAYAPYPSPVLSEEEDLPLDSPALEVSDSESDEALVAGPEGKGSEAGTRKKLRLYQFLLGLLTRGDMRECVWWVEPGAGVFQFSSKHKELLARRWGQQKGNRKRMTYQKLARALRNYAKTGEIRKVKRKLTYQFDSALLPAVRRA
Sequence of ETV1 (P50549 whole entry): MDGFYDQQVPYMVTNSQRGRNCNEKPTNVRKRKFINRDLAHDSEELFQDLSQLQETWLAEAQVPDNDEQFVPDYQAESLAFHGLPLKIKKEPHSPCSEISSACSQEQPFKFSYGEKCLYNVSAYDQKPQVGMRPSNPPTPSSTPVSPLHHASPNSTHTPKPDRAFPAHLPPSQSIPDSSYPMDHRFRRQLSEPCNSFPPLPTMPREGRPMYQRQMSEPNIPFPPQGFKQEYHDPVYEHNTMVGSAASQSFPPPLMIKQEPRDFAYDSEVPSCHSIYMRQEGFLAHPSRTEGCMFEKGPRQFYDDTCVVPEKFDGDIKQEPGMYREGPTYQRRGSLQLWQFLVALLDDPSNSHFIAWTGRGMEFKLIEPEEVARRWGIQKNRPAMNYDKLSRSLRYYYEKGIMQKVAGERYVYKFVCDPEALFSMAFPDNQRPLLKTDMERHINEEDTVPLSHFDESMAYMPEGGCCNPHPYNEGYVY

For CGGGCT, the binding signal is 1.05 fold enrichment (6-mer frequency, TF over GST control) with FLI1; 1.05 fold enrichment (6-mer frequency, TF over GST control) with GABPA; 1.02 fold enrichment (6-mer frequency, TF over GST control) with ERG; 1.04 fold enrichment (6-mer frequency, TF over GST control) with ELF1; 1.13 fold enrichment (6-mer frequency, TF over GST control) with SPIB; 1.14 fold enrichment (6-mer frequency, TF over GST control) in the test with ELK3. Also, the binding signal is 1.18 fold enrichment (6-mer frequency, TF over GST control) in the test with ELK4; 1.07 fold enrichment (6-mer frequency, TF over GST control) with ETV1; 1.05 fold enrichment (6-mer frequency, TF over GST control) in the test with ERF; 1.01 fold enrichment (6-mer frequency, TF over GST control) with ETV3L; 1.07 fold enrichment (6-mer frequency, TF over GST control) with ETS2.
